Source: PubChem BioAssay (Tox21)
Results filed as inconclusive are left out. Calls of active or inactive are those of the source. The call rests on the fitted dose curve; in most records, active means well fitted activation curve with a large enough effect in the signal ratio in the repeat runs (not every such curve was filed as active); inconclusive means weak or mixed curves, or effect the other way; inactive means flat fitted curve, though single readings scatter; the % refers to the signal ratio.

Assay: qHTS assay to identify small molecule agonists of the endoplasmic reticulum stress response signaling pathway (AID 1159516)
Conditions: ESRE-bla HeLa, ER stress beta-lactamase reporter, 5 h; series mostly up to 61 µM
In short: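 Reporter HeLa cells (ESRE-beta-lactamase) underwent 5 hr compound incubation at 37 C and 5% CO2 in quantitative HTS format. Detection followed 2 hr of FRET substrate loading at room temperature.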

| SMILES | outcome |
| --- | --- |
| CC(C)OC(=O)CCCCC(=O)OC(C)C | inactive |
| CC(=O)Nc1ccc(S(=O)(=O)Nc2ccc([N+](=O)[O-])cc2)cc1 | inactive |
| Cc1ccc(S(=O)(=O)O)c(C)c1 | inactive |
| CCCCNc1ccc(C(=O)OCCN(C)C)cc1 | inactive |
| COc1ccc2c(c1)C(=O)N(CCc1ccc(S(=O)(=O)NC(=O)NC3CCCCC3)cc1)C(=O)C2(C)C | inactive |
| CCN(C)C(=O)Oc1cccc([C@H](C)N(C)C)c1 | inactive |
| CC(C)CCCCOC(=O)c1ccccc1C(=O)OCCCCC(C)C | inactive |
| C=C(C)C(=O)OCC(C)(C)COC(=O)C(=C)C | inactive |
| CC(=O)Nc1cccc(C)c1 | inactive |
| CC(C)(C)c1nnc(NS(=O)(=O)c2ccc(N)cc2)s1 | inactive |
| OCCN(CCO)c1cccc(Cl)c1 | inactive |
| COc1cc2c(cc1OC)[C@@H]1CC(=O)[C@@H](CC(C)C)CN1CC2 | inactive |
| O=C(c1ccc(O)cc1)c1ccc(O)c(O)c1O | inactive |
| CCCCNC1CC(C)(C)NC(C)(C)C1 | inactive |
| CCO[Si](CCCS)(OCC)OCC | inactive |
| CC(CC=O)CCCC(C)(C)O (stereo not given) | inactive |
| CCCCCCOC(=O)CC | inactive |
| O=C(O)CCSSCCC(=O)O | inactive |
| O=C1CCCC(=O)O1 | inactive |
| CCCCCOC(=O)CCC | inactive |
| CCCC/C=C\CCCCCCCCCC=O | inactive |
| CCOC(=O)c1ccc(OC(=O)CCCCCN=C(N)N)cc1 | inactive |
| C=C(C)C(=O)OCc1ccccc1 | inactive |
| COP(=O)(OC)OC(c1ccc(Cl)cc1)P(=O)(OC)OC (stereo not given) | inactive |
| NS(=O)(=O)c1ccc(NC(=O)CCC(=O)O)cc1 | inactive |
